Screens deposited in PubChem BioAssay by National Center for Advancing Translational Sciences (NCATS).
Compounds with a hit are over-represented: about 12% of the library has one in this group of screens.
PLK1 PBD inh: qHTS for Inhibitors of PLK1-PDB (polo-like kinase 1 - polo-box domain): Primary Screen; Serine/threonine-protein kinase PLK1 (Homo sapiens), P53350; Plk1 PBD binding of FITC phosphopeptide, fluorescence polarization; Potency, µM, for the others: max response, negative = inhibition, hits mostly inhibitors; 360,000 compounds, 2.8% hits; AID 720504, 2013; further: potency means the concentration at half of the fitted maximal effect; series mostly up to about 57 µM; on the % scale 0 is the no-effect control and ±100 the full control effect; nearly all actives have a fitted effect of over 65% in size
Target sequence (P53350 whole entry, looked up, the tested form may be a part): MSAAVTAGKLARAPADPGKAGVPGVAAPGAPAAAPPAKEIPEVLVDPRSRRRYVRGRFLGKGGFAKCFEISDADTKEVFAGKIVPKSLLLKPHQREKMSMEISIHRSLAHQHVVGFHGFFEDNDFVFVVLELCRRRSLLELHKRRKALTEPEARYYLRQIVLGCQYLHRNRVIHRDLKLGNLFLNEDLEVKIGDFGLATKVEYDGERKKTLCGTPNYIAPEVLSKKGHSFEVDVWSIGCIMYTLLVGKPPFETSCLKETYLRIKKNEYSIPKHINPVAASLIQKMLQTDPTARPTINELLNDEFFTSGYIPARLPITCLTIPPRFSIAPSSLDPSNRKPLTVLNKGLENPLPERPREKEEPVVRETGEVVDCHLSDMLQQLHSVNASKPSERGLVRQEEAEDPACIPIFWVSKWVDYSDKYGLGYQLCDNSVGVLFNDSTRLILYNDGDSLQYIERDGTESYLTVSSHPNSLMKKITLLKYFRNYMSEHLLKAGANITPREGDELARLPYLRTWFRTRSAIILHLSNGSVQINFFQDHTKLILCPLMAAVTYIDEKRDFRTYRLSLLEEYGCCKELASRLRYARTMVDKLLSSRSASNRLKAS
G9a block: qHTS Assay for Inhibitors of Histone Lysine Methyltransferase G9a. Histone-lysine N-methyltransferase EHMT2 (Homo sapiens), Q96KQ7. G9a H3K9 monomethylation, AlphaScreen, 2 h. Potency, µM (series often up to 102 µM), inactives show at the highest dose activity, negative = inhibition, hits mostly inhibitors. 350,000 compounds, 8.8% hits; further: potency means the concentration at half of the fitted maximal effect; on the % scale 0 is the no-effect control and ±100 the full control effect; nearly all actives have a fitted effect of over 75% in size
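Quantitative HTS format: methyltransferase activity on a biotin-tagged H3K9 peptide is measured by AlphaScreen, using a rabbit anti-monomethyl-H3K9 antibody with streptavidin donor and anti-IgG acceptor beads. Final levels are 20 nM enzyme, 500 nM peptide, 20 uM SAM; 2 h RT.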
JMJD2A Tudor inh: qHTS Assay for Inhibitors of JMJD2A-Tudor Domain; 390,000 compounds, 4.4% hits; Potency, µM (titrated, usually from 114 µM), for the others: at the top dose activity change, negative = inhibition, most hits filed as inhibitors; Lysine-specific demethylase 4A (Homo sapiens), O75164; AlphaScreen JMJD2A-Tudor / H3K4me3 peptide binding; further: potency means the concentration at half of the fitted maximal effect; on the % scale 0 is the no-effect control and ±100 the full control effect; nearly all actives have a fitted effect of over 50% in size
PI5P4Ka inh: qHTS for Inhibitors of phosphatidylinositol 5-phosphate 4-kinase (PI5P4K); Phosphatidylinositol 5-phosphate 4-kinase type-2 alpha (Homo sapiens), P48426; PI5P4Kalpha enzyme, ADP-Glo luminescence, 60 min; stronger effect = lower value; 330,000 compounds, 1.2% hits; max response, %; active means max response of -50% or lower; inconclusive means between -30% and -50%; inactive means -30% or higher; further: value at the top dose of about 77 µM; on the % scale 0 is the no-effect control and ±100 the full control effect
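Enzyme plus substrate dispensed, test compounds pinned in, then ATP (5 microM final) added. After 60 min at RT, ADP-Glo reagent 1 for 45 min and reagent 2 for 30 min preceded luminescence imaging.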
HP1b chromo inh: HTS for Inhibitors of HP1-beta Chromodomain Interactions with Methylated Histone Tails. 390,000 compounds, 0.56% hits. AID 540317, 2011. Potency, µM (top dose mostly 114 µM), for the others: at the highest dose activity change, negative = inhibition, hits mostly inhibitors. AlphaScreen HP1-beta / biotin-H3K9me3 peptide binding; further: potency means the concentration at half of the fitted maximal effect; nearly all actives have a fitted effect of over 70% in size
Target sequence (P83916 whole entry, looked up): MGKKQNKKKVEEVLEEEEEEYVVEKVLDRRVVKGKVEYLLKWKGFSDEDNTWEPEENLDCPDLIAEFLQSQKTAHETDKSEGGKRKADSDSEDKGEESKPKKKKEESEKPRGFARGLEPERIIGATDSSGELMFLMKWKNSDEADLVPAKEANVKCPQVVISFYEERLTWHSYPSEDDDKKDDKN
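Compound inhibition of the preformed complex between 50 nM HP1-beta and 50 nM biotinylated H3K9me3 peptide was read by AlphaScreen. Buffer was PBS pH 7.4 with 0.01% Tween-20. Incubations ran 30 min at room temperature, with 10 ug/mL donor/acceptor beads.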
BAZ2B inh: qHTS Assay for Inhibitors of BAZ2B | AID 504333, 2011 | 360,000 compounds, 4.4% hits | Bromodomain adjacent to zinc finger domain protein 2B (Homo sapiens), Q9UIF8 | Potency, µM (titrated, usually from 114 µM), for the others: at the top dose activity change, negative = inhibition, actives largely listed as inhibitors | AlphaScreen BAZ2B-H3K14Ac peptide displacement; further: potency means the concentration at half of the fitted maximal effect; on the % scale 0 is the no-effect control and ±100 the full control effect; nearly all actives have a fitted effect of over 60% in size
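BAZ2B (50 nM) with biotin-H3(5-23)K14Ac peptide (50 nM) in PBS pH 7.4, 0.01% Tween-20, preformed 30 min, then compound 30 min at room temperature; top concentration 110uM. AlphaScreen streptavidin donor/nickel chelate acceptor beads (10 ug/mL final), 20 min dark, signal read.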
The depositor's hits bear a star; i = inactive; ? = inconclusive; . = no result given; [ ] = remark or other dose. Unless noted, the call rests on the fitted dose curve; in most records, active means well fitted curve in the direction sought with a large enough effect; inconclusive means small, poorly fitted or top-dose-only effect, or another doubt; inactive means no such curve, though single readings can be large; an effect the other way counts as inactive or inconclusive.

SMILES	PLK1 PBD inh	G9a block	JMJD2A Tudor inh	PI5P4Ka inh	HP1b chromo inh	BAZ2B inh
Cc1ccc(C(=O)N(C)Cc2nc3ccccc3c(=O)[nH]2)cc1NC(=O)c1ccco1	0%	.	-1%	0	14%	.
CCCCCC[N+](C)(C)CCSSCC[N+](C)(C)CCCCCC	1.2µM*	?	-24%	-3	?	-4%
CC(C)S(=O)(=O)C1=NSC2=NC(=O)/C(=C\c3ccc(-c4cccc(C(=O)O)c4)o3)C(=N)N21	-14%	40µM*	?	-104*	10%	79µM*
CCOc1ccccc1N(C)C(=O)c1sc2nc3n(c(=O)c2c1C)CCCC3	.	?	-21%	.	97%	50µM*
COc1ccc(S(=O)(=O)NC(=O)C2(C)CCN2C(=O)C2(c3ccccc3)CC2)cc1 (centres undefined)	-3%	.	.	-3	.	.
O=C(O)CCc1ccc(-c2cccs2)n1Cc1ccco1	-15%	?	?	.	5%	50µM*
O=C(NCCc1ccccc1)c1nc(-c2ccc(Cl)cc2)n2c1CCCCC2	.	14µM*	22µM*	.	-19%	25µM*
COc1ccc(NC(=O)c2cc(-c3ccco3)on2)c(OC)c1	-3%	-3%[12.7 µM]	-5%	-2	21%	12%
CCCC(=O)OCCNc1cc(Sc2nc3ccccc3[nH]2)c2nonc2c1[N+](=O)[O-]	1.9µM*	?	79µM*	-25	?	?
Cc1ccccc1C(=O)Oc1ccc(Br)cc1C(=S)N1CCCC1	-18%	45µM*	-8%	.	16%	-1%
CC1(C)CC(=O)C(CC2=C(O)CC(C)(C)CC2=O)=C(O)C1	-10%	4.5µM*	-16%	.	40%	7%
O=C(OCC#CCSc1nnc(-c2cccc3ccccc23)o1)c1ccncc1	.	.	-6%	.	.	.
Cc1sc(NC(=O)c2ccco2)nc1-c1ccc2c(c1)CC(C)N2C(=O)C1CC1 (centres undefined)	-17%	45µM*	-26%	.	?	-4%
OCCNCCCOc1cc(Cl)ccc1Cl	-1%	-20%	-19%	16	36%	-2%
CCCCn1c(CN2CCN(c3cccc(Cl)c3)CC2)nc2c1c(=O)n(C)c(=O)n2C	-6%	-35%[59 µM]	-35%	1	16%	?
Cc1ccc(C(=O)NCC(=O)OCc2cc(=O)n3nc(C4CCCCC4)sc3n2)cc1	.	33%[59 µM]	-9%	.	21%	-4%
COc1ccc(NC(=O)COC(=O)c2cccn2C)cc1S(=O)(=O)N1CCCCC1	-21%	.	-24%	5	-20%	.
Nc1c(S(=O)(=O)O)cc(NC(=O)c2ccccc2)c2c1C(=O)c1ccccc1C2=O	21µM*	?	2.5µM*	-77*	?	3.5µM*
O=[N+]([O-])c1ccc(C2=Nn3c(Cn4nnc5ccccc54)nnc3SC2)cc1	5.3µM*	.	56µM*	-23	?	-37%
S=c1[nH]nc(Cc2n[nH]c(=S)n2-c2ccccc2)n1-c1ccccc1	-9%	10µM*	8.9µM*	5	40%	-3%
Cc1sc2nc(CC(=O)N3CCCC3)[nH]c(=O)c2c1C	?	28µM*	1%	1	-9%	-1%
O=C(Nc1ccc2c(c1)C(=O)OC2)c1ccccc1Cl	2%	50µM*	-6%	-2	14%	22%
COc1ccc(-n2nc(C(=O)NCCc3ccc(OC)c(OC)c3)c3c4ccccc4n(C)c3c2=O)cc1Cl	.	3%[59 µM]	-10%	.	29%	.
CCOC(=O)C1(C)CCCN(C(=O)CCc2ccccc2)C1 (centres undefined)	-9%	.	.	0	.	.
O=C(O)CSc1cc(C(=O)c2ccccc2O)cn2c(=O)c3c4c(sc3nc12)CCCC4	?	?	35µM*	?	71µM*	22µM*
SMILES	PLK1 PBD inh	G9a block	JMJD2A Tudor inh	PI5P4Ka inh	HP1b chromo inh	BAZ2B inh
COc1ccc(-c2cnc3n2CCCCC3)cc1	0%	-16%	-2%	4	4%	-17%
COc1cc(OC)c(NC2=C(c3ccc(C(F)(F)F)cc3)C(=O)c3ccccc32)cc1Cl	.	?	20µM*	.	?	?
CSc1sccc1/C=C(/C#N)C(=O)c1ccco1	0.84µM*	?	-21%	-4	-22%	-22%
Clc1ccc(CSCCc2ccncc2)cc1	-1%	-49%[59 µM]	-1%	-4	27%	-11%
O=C(O)c1ccc(Cn2nnc3sc4c(c3c2=O)CCCC4)cc1	-11%	50µM*	-16%	-12	6%	79µM*
C[C@H](CC[C@@H]1OC1(C)C)C1CC[C@H]2[C@@H]3CC=C4C[C@@H](O)CC[C@]4(C)[C@H]3CC[C@]12C (some centres undefined)	.	30%[59 µM]	.	.	.	.
Cc1ccccc1-c1noc(-c2cc(C(C)C)[nH]n2)n1	.	5%[59 µM]	0%	.	66%	11%
Cc1ccc2c(c1)N(C(=O)N1CCC(C(=O)Nc3cccc(F)c3)CC1)CCO2	.	-31%[59 µM]	-21%	.	22%	-7%
O=C(O)/C(=C\c1ccc(Cl)c([N+](=O)[O-])c1)c1ccc(S(=O)(=O)N2CCCCC2)s1	?	45µM*	?	-24	-2%	?
CCCCc1nc2sc3c(=O)[nH]cnc3c2c2c1CCCC2	-4%	.	-6%	1	21%	3%
CCCCCC(=O)Nc1ccccc1N1CCN(c2ccccc2)CC1	-4%	-7%[59 µM]	-8%	.	60%	3%
Brc1cccc(OCCSc2ncccn2)c1	13µM*	57%[59 µM]	?	7	181%	77%
O=C(NNc1c(F)c(F)cc(F)c1F)c1ccc(Cl)nc1	-1%	50µM*	-5%	7	25%	-21%
C#CCOCCOCCOCCNc1nc(N2CCOCC2)nc(N2CCN(C(=O)[C@H](CCCCN)n3cc(CCCC)nn3)CC2)n1	-11%	.	-20%	3	21%	.
CCN1C(=O)/C(=C2/C=CC=CN2C)SC1=S	-10%	?	-24%	-5	?	?
COc1ccc(Oc2ncc3nc(-c4cc(F)cc(F)c4)c(=O)n(C[C@H]4CCCO4)c3n2)cc1	.	14%[0.501 µM]	.	.	.	.
CCCN(CCC)CCCNC(=S)Nc1ccc2nc(N3CCN(C)CC3)cc(C)c2c1	-7%	40µM*	-27%	4	-3%[57 µM]	-25%
CCn1c(C)c(C)c2cc(C(=O)NCCc3ccco3)ccc21	-12%	50µM*	?	7	-11%	?
COc1ccc(C(=O)/C=C/c2cc(C(=O)O)cc3c2OCOC3)c(O)c1	-26%	?	-17%	-29	9%	?
COc1ccccc1NS(=O)(=O)c1cc(NC(=O)C2CCCC2)ccc1N1CCOCC1	15µM*	8.9µM*	?	?	?	-27%
Cc1ccc(C(=O)OCc2nnc(-c3ccccc3)o2)cc1S(=O)(=O)N1CCOCC1	4%	22%[0.501 µM]	-11%	-15	33%	10%
COc1ccc(CCN2CC(=O)NC(=O)C2)cc1OC	-18%	.	.	?	.	.
